Source: PubChem BioAssay
MITF inh: MITF inhibitors, primary screen, biochemical, AlphaScreen, human; Microphthalmia-associated transcription factor (Homo sapiens), O75030; AlphaScreen MITF homodimerization, bead proximity signal; inhibition, % at 2.6 µM; 0.91% of 650,000 active; AID 1259374, 2018; in the data active means inhibition above about 50%;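 further: 0% = vehicle wells with protein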
GPR151 ag: activators of human GPR151, primary screen, cell-based, PathHunter beta-arrestin, luminescence; AID 1508602, 2020; G-protein coupled receptor 151 (Homo sapiens), Q8TDV0; PathHunter beta-arrestin GPR151 cells; activation, % at 11.2 µM; 1% of 650,000 active; in the data active means activation above about 4.9%;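 further: 0% = median of compound wells and 100% = cells with positive control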
TEAD-YAP inh: TEAD-YAP interaction inhibition, primary screen, TEAD-YAP interaction inhibitor project, luminescence, HEK-TIYL cells; TEAD-Gal4/YAP UAS-luciferase luminescence; inhibition, % at 9.12 µM; 1.4% of 640,000 active; in the data active means inhibition above about 32%;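 further: 0% = median of test compound wells and 100% = reference inhibitor wells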
FBW7 act: FBW7 E3 ligase activators, primary screen, biochemical, AlphaScreen, human. normalized activity (activation), % at 26.1 µM. 0.13% of 650,000 active. AlphaScreen FBW7–phospho-cyclin E peptide binding, activator screen. AID 1259310, 2017; in the data active means normalized activity above about 1.9%;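 further: purified mutant Fbw7 with reduced substrate affinity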
Target sequence (Q969H0 whole entry, looked up): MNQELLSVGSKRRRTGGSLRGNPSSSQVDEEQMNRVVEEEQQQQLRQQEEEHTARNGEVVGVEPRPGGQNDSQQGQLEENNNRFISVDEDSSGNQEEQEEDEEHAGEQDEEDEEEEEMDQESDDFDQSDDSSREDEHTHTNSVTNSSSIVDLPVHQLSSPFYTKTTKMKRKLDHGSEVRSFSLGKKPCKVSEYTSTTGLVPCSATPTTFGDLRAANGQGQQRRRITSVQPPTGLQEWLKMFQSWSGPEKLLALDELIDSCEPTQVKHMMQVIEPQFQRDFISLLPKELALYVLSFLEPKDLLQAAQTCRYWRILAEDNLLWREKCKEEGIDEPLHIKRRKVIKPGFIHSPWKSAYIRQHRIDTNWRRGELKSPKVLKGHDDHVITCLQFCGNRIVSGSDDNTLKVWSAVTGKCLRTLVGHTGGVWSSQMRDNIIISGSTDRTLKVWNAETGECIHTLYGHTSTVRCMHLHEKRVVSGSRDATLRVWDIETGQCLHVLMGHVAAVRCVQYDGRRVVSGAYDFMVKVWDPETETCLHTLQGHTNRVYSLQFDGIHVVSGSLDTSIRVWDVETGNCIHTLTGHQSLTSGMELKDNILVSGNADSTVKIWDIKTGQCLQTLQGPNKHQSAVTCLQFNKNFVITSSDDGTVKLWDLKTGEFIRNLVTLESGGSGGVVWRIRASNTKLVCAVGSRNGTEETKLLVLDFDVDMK
GPR151 conf act: GPR151 activators, triplicate retest, confirmation, cell-based, PathHunter beta-arrestin, luminescence; shares compounds with GPR151 ag; GPR151 PathHunter beta-arrestin cells, 90 min; % of EA-reagent control over plate median; activation, % at 11.2 µM; 6,700 tested, under 10 active; AID 1508609, 2020;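 active means mean percent activation across replicates above the confirmation screen cutoff of 4.91%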
GPR119 counter: GPR119 activators in beta-arrestin cells, counter-screen for GPR151 activator project, cell-based, PathHunter beta-arrestin, luminescence, triplicate | shares compounds with GPR151 ag | 90 min; 0 = compound-well median, 100 = enzyme-acceptor control | activation, % at 11.2 µM | 0.3% of 6,700 active | AID 1508611, 2020;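 active means mean percent activation in the counterscreen above 29.09%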;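 further: counterscreen on off-target GPR119 to flag nonselective hits from the GPR151 activator screen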
* marks the source's active call; other numbers are inactive results; / = not tested or not shown. Hits are enriched below; roughly 3.5% of the tested compounds scored in any of these assays.

SMILES	MITF inh	GPR151 ag	TEAD-YAP inh	FBW7 act	GPR151 conf act	GPR119 counter
Cc1ccc(-n2nc(C)cc2/N=C/N(C)C)cc1	9	5.4*	3	0	0	0
COc1cc(OC)c(S(=O)(=O)N2CCCc3ccccc32)cc1NC(C)=O	11	6.1*	-3	0	0	2
O=C(CN1CCC(N2CCCCC2)CC1)N(c1ccccc1)c1ccc(O)cc1	9	0	-3	0	/	/
COc1ccc(-c2nnc(SCC(=O)N3c4ccccc4CC3C)o2)cc1 (configuration not stated)	4	5.8*	-10	0	1	13
COCCn1c2ccccc2n2c(=O)n(CC(=O)NC(C)(C)C)nc12	-1	1	4	0	/	/
O=C(NCCO)c1cccc(-c2ccc(N3CCOCC3)nc2)n1	12	-1	-5	0	/	/
COc1cccc(OC)c1C(=O)NCc1nc(-c2ccc(Cl)cc2)no1	1	8.0*	8	0	0	-9
O=C1CCC(C(=O)Nc2cc(F)cc(F)c2)=NN1	-3	6.4*	9	0	1	6
COc1cc(CN2CCc3nnc(CCc4ccccc4)n3CC2)cc(OC)c1OC	5	7.1*	18	0	0	8
COc1ccc(Nc2ccnc3c(-c4cccc(O)c4)cnn23)cn1	13	-2	25	0	/	/
COc1ccccc1NC(=O)Cn1c(=O)n(CCc2ccccc2)c(=O)c2cccnc21	14	-1	1	1	/	/
COc1ccccc1OCCOCCn1cnc2ccccc2c1=O	-3	14*	-14	0	0	0
COc1ccc(OC)c(NC(=O)CC(Cc2ccc(Cl)cc2)C(=O)O)c1 (configuration not stated)	8	5.2*	6	0	0	-7
CC(C)Nc1cc(N(C)CCO)c2noc3c2c1C(=O)c1ccccc1-3	26	0	15	0	/	/
CCOC(=O)C(=Cc1ccc(N(C)C)cc1)C(=O)OCC	5	-1	14	0	/	/
CCOC(=O)C[n+]1c(C)sc2ccc(OC)cc21	-5	6.1*	21	0	0	0
O=C(COC(=O)C(Cc1ccccc1)N1C(=O)C2C3C=CC(C3)C2C1=O)c1ccc([N+](=O)[O-])cc1 (configuration not stated)	1	0	8	0	/	/
CC1CCCC(NC(=O)CCCOc2cc(=O)n(C)c3ccccc23)C1C (configuration not stated)	-8	0	-32	0	/	/
COc1cc(=O)n2c(c1C(=O)N1CCCC1)CCN(Cc1cc(C)c(C)cc1C)CC2	7	5.2*	6	0	1	10
Cc1cc(=O)n2nc(N3CCCC(C(=O)N4CCN(c5ccccc5)CC4)C3)sc2n1 (configuration not stated)	10	0	2	0	/	/
CN(Cc1ccccc1)C(=O)CCC1CCN(C(=O)c2cc[n+]([O-])cc2)CC1	14	5.6*	0	0	1	6
COCCn1c(=O)[nH]c2nc(-c3ccccc3CO)cnc21	0	0	5	0	/	/
C=CCNc1nc(Nc2ccc(C)cc2)c2cnn(C)c2n1	2	-1	5	0	/	/
O=C(c1ccc(S(=O)(=O)c2ccc(F)cc2)c([N+](=O)[O-])c1)N1CCC(Cc2ccccc2)CC1	9	1	0	0	/	/
O=C(/C=C/C(=O)OCc1ccccc1)OCc1ccccc1	-2	0	3	1	/	/
SMILES	MITF inh	GPR151 ag	TEAD-YAP inh	FBW7 act	GPR151 conf act	GPR119 counter
COc1ccc(N2CC(c3nc(-c4cc(OC)c(OC)c(OC)c4)no3)CC2=O)cc1Cl (configuration not stated)	-3	-2	-4	0	/	/
CCN(CC)c1ccc(C(=O)O)cc1	4	1	-8	0	/	/
CS(=O)(=O)Oc1ccc(C(=O)/C=C/c2cccs2)cc1	-10	-1	-37	0	/	/
Cc1ccc2cc(CN(CC3CCCO3)C(=O)C3CCC3)c3nnnn3c2c1 (configuration not stated)	4	8.4*	12	0	4	8
Cc1ccc(CNC(=O)Cc2ccc(Cl)cc2)cc1	1	8.4*	-12	0	0	-2
OCCCNc1cc(-c2ccccn2)nc(-c2ccccc2)n1	17	3	22	0	/	/
CCOC(=O)N1CCN(C(=O)C2CCCN(c3nn4c(=O)cc(C)nc4s3)C2)CC1 (configuration not stated)	-11	5.6*	-1	0	0	-11
CSc1ncc(CN2CCN(C3CCCC3)C(CCO)C2)cn1 (configuration not stated)	-1	9.7*	3	0	0	0
CCCCN1/C(=C/c2ccc3ccccc3[n+]2CC)Sc2cc(NC(C)=O)ccc21	18	0	16	0	/	/
COc1ccc(CCn2c(=S)[nH]c3ccsc3c2=O)cc1OC	6	5.4*	-2	1	2	12
CCOC(=O)N1CCN(c2c(NCc3ccc(Cl)cc3)c(=O)c2=O)CC1	2	4.9*	53*	0	0	-8
O=S(=O)(c1ccc2c(c1)N=Cc1c(nc3sccn13)O2)N1CCOCC1	6	0	-9	0	/	/
NC(=O)c1ccccc1NC(=O)CCn1c(=S)oc2ccccc21	15	7.8*	-1	0	-1	-3
COc1ccc(-c2nnc(SCC(=O)c3cc(C)n(CC4CCCO4)c3C)o2)cc1 (configuration not stated)	2	4.9*	-7	0	1	6
CC(=O)NN1C(=O)/C(=C/c2cccc(O)c2)SC1=S	12	6.3*	7	0	0	16
